Our source for the Percent Effect values is ChEMBL document CHEMBL3988442, “University of Dundee, Small-Polar-MMV Screening Library” (2021).

Each structure is given as a SMILES string.

The target in this experiment is AMP-activated protein kinase, AMPK (Homo sapiens) (UniProt P54646+O43741+P54619+Q9UGJ0+Q9Y478+Q13131+Q9UGI9). Description: AMP-dependent Kinase enzyme assay. An in vitro enzyme assay that detects ADP turnover that is directly proportional to AMPK activity. This uses naive AMPK that is activated during the assay with MK-8722. Format: functional. More on the design: scale not given: direction of the effect not stated beside the values. To be noted: 30 µM.
Turning to `CCC(C)Oc1ccc(CNCCc2c[nH]cn2)cc1Cl` (centres undefined), the Percent Effect is -17.6%.

For the compound `O=C(c1ccc2[nH]cnc2c1)N1CCC(COc2ccccn2)CC1`, the Percent Effect was -1.03%.

On to `CC(CNC(=O)c1cnc[nH]1)Oc1ccc(Cl)cc1` (centres undefined), for which the Percent Effect was 4.75%.

As for `CCc1nc2n(n1)CC(NCc1cc3ccccc3o1)CC2` (centres undefined), the Percent Effect is -3.35%.

Turning to `O=C(COc1cccnc1)NCc1nncn1C1CCCCC1`, the Percent Effect was -3.67%.

Consider `FC(F)(F)c1cc(C2CCCN(Cc3cccnc3)C2)n[nH]1` (centres undefined), for which the Percent Effect is 5.52%.

For the compound `Cc1cc(-c2cnc(N3CCCC3)nc2C(C)C)on1`, the Percent Effect was found to be 16.6%.

Regarding `CC(C)c1cc(C(=O)NCC2CCCN(c3ncccn3)C2)n(C)n1` (centres undefined), the Percent Effect turned out to be 5.97%.

On to `Cc1cccc(C)c1Nc1noc2c1CN(C(=O)c1ccnn1C)CC2`, for which the Percent Effect is 9.88%.

As to `CN(Cc1ccc(F)c(F)c1)Cc1cc2c(cc1Br)OCCO2`, the Percent Effect is -7%.

`O=C(NC1CCOCC1)c1cccc(C2CCCNC2)c1` (centres undefined): the Percent Effect turned out to be 2.1%.

As for `COCCN1CCN(Cc2coc(-c3ccccc3Cl)n2)CC1`, the Percent Effect is -1.56%.

`CC(NC(=O)NC1CCN(Cc2ccncc2)CC1)c1cccc(F)c1` (centres undefined): the Percent Effect amounted to 1.09%.

Consider `O=S(=O)(NCCCn1cncn1)c1ccc2c(c1)OCCCO2`, for which the Percent Effect was determined as 10.2%.

Take `Cc1cc(C)c(C(=O)N(C)CCN(C)C(=O)c2[nH]c(C)cc2C)[nH]1`: the Percent Effect was -2.87%.

For `Cc1ncccc1C(=O)Nc1cccc(Cn2ccccc2=O)c1`, the Percent Effect was determined as 3.58%.

For `CCC(Nc1ccc(CCN2CCCCC2)cc1)C(N)=O` (centres undefined), the Percent Effect was -12.9%.

Take `Fc1ccc(C2(CNCCc3cccs3)CCOC2)cc1` (centres undefined): the Percent Effect was -3.1%.

Take `O=c1cc(N2CCCCC2)cnn1Cc1noc(C2CCCO2)n1` (centres undefined): the Percent Effect was 4.71%.

Turning to `COCCN1C(=O)[C@H]2CC[C@@H]1CN(S(=O)(=O)c1ccc(C#N)cc1)C2`, the Percent Effect worked out at 10.8%.

Regarding `CCCN1CCC(N(C)C(=O)c2cc(C)nc3cc(F)ccc23)CC1`, the Percent Effect was -6.76%.

`O=C(NC1CCCC1)c1cc(Cn2cnc3ccccc32)on1`: the Percent Effect amounted to 0.401%.

For `COc1ccccc1C(=O)N1CCN(C(=O)CCCc2cn[nH]c2)CC1`, the Percent Effect is -2.48%.

For `CS(=O)(=O)NCC1(O)CCCN(C(=O)CCn2cc(Cl)cn2)CC1` (centres undefined), the Percent Effect is -0.47%.

As for `Cc1nc(C)c(C(=O)N2CCc3c(Cl)cccc32)o1`, the Percent Effect stood at 1.75%.

With `CCOc1ccccc1C(C(=O)O)N(C)Cc1nnc(C)o1` (centres undefined), the Percent Effect turned out to be 4.89%.

Regarding `COc1ccc(Br)c(NC(=O)NCc2ncnn2C)c1`, the Percent Effect is -1.33%.

Consider `CC(C)OCCN1CCC(Nc2nccnc2C#N)CC1`, for which the Percent Effect was -5.15%.

Take `COc1cc2c(cc1CNCc1ccnc(-n3cccn3)c1)OC(C)C2` (centres undefined): the Percent Effect was -1.78%.

On to `O=C(Cn1ccnc1)N1CC[C@H](Oc2cccc(F)c2)[C@@H](O)CC1`, for which the Percent Effect was found to be 8.87%.

In the case of `CCOCC(C)(C)NC(=O)Nc1cc(F)ccc1OC`, the Percent Effect came out at 1.04%.

Consider `Cc1[nH]nc(CCC(=O)N2CCc3c(nc[nH]c3=O)C2)c1C`, for which the Percent Effect was 4.58%.

For the compound `CCOc1ccc(NC(=O)NCCCN(C)S(C)(=O)=O)cc1C`, the Percent Effect is -4.23%.

Consider `c1c[nH]c(-c2cn(CCSc3cnn[nH]3)nn2)n1`, for which the Percent Effect was -8.05%.

In the case of `CC(=O)Nc1ccc(CNC(=O)CNCc2nnc(C)o2)cc1`, the Percent Effect was -8.94%.

`COC(=O)NCC(=O)N1CCC(c2cc3ccccc3[nH]2)CC1`: the Percent Effect is 6.03%.

In the case of `CCN1CC(CN(C)c2cc(C)nc(N)n2)Oc2ccccc21` (centres undefined), the Percent Effect came out at 3.94%.

With `CCc1oc(C(=O)NC(C)Cc2cnccn2)cc1CN1CCCC1` (centres undefined), the Percent Effect amounted to 0.442%.

`COc1ccc(NC(=O)c2cnc(C3CCN(C(C)=O)C3)nc2C)cc1` (centres undefined): the Percent Effect is -1.66%.
